# Source: PubChem BioAssay (EPA / NIEHS)
# Several values for one entry are separate records, joined by “and”; a condition that tells them apart may be missing. Identical values can stand only once. Some compounds were tested as several samples or in several runs, with calls that do not always agree. Activity calls are given as the source filed them. The calls were made as follows: active = hit-call score of the fitted dose curve at least 0.9, where 1 is the maximum; inactive = score below 0.9.
# Columns and labels:
# Settings in all cases: mRNA level, 48 h; actives raise or lower the signal
# [1] = read-out: Potassium channel subfamily K member 1 (KCNK1), KCNK1 (gene 3775); test: LTEA_HepaRG_KCNK1: Life Technologies and Expression Analysis (LTEA) Assay for Potassium channel subfamily K member 1 (KCNK1) using HepaRG (AID 2283511)
# How it was run: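 Gain or loss of KCNK1 mRNA is the read-out, quantified by qRT-PCR against three housekeeping genes after 48 h chemical treatment of human HepaRG liver cells. Concentrations ran from 100 uM downward in half-log steps, vehicle 0.5% DMSO.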
# [2] = read-out: Keratin 19 (KRT19), KRT19 (gene 3880); test: LTEA_HepaRG_KRT19: Life Technologies and Expression Analysis (LTEA) Assay for Keratin 19 (KRT19) using HepaRG (AID 2283512)
# How it was run: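 Gene-expression endpoint in the human liver line HepaRG after 48 h exposure to up to 100 uM test chemical with 0.5% DMSO vehicle; KRT19 mRNA by qRT-PCR, analyzed bidirectionally versus DMSO.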
# [3] = read-out: JUN Transcription Factor, JUN (gene 3725); test: LTEA_HepaRG_JUN: Life Technologies and Expression Analysis (LTEA) Assay for JUN Transcription Factor using HepaRG (AID 2283513)
# How it was run: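 HepaRG cells, 48 h post-plating, exposed 48 h in serum-free induction medium to 8-point half-log series (top 100 uM, 0.5% DMSO), duplicate; mRNA by qRT-PCR (TaqMan, Fluidigm), normalized to ACTB/GAPDH/POLR2A; bidirectional fit vs DMSO.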
# [4] = read-out: Lipase C (LIPC), LIPC (gene 3990); test: LTEA_HepaRG_LIPC: Life Technologies and Expression Analysis (LTEA) Assay for Lipase C (LIPC) using HepaRG (AID 2283514)
# How it was run: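 Read-out is LIPC transcript level by TaqMan qRT-PCR, normalized to three housekeeping genes, after 48 h chemical treatment of human HepaRG liver cells. Curves span eight concentrations topping at 100 uM; activity in either direction scored relative to 0.5% DMSO.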
# [5] = read-out: Lipoprotein lipase (LPL), LPL (gene 4023); test: LTEA_HepaRG_LPL: Life Technologies and Expression Analysis (LTEA) Assay for Lipoprotein lipase (LPL) using HepaRG (AID 2283515)
# How it was run: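 Read-out is LPL transcript level by qRT-PCR, normalized to three housekeeping genes and fitted bidirectionally against the DMSO control. Human HepaRG cells received chemicals for 48 h at up to 100 uM.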
# [6] = read-out: MicroRNA 122 (MIR122), gene 406906; test: LTEA_HepaRG_MIR122: Life Technologies and Expression Analysis (LTEA) Assay for MicroRNA 122 (MIR122) using HepaRG (AID 2283516); also: the transcript read is the microRNA miR-122
# How it was run: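 Differentiated human HepaRG cells in serum-free induction medium exposed 48 h to 8 half-log concentrations from 100 uM in 0.5% DMSO, duplicate. MIR122 quantified by Fluidigm TaqMan qRT-PCR, normalised to ACTB, GAPDH, POLR2A; fold change fitted bidirectionally versus DMSO.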
# [7] = read-out: matrix metalloproteinase-10 (MMP10), MMP10 (gene 4319); test: LTEA_HepaRG_MMP10: Life Technologies and Expression Analysis (LTEA) Assay for matrix metalloproteinase-10 (MMP10) using HepaRG (AID 2283517)
# How it was run: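 Gain or loss of MMP10 mRNA is fitted relative to the 0.5% DMSO vehicle. The human hepatic line HepaRG receives a 48-hour serum-free exposure, in duplicate, with a maximum concentration of 100 uM.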
# MYC, MYC (gene 4609) = test: LTEA_HepaRG_MYC: Life Technologies and Expression Analysis (LTEA) Assay for MYC using HepaRG (AID 2283518)
# How it was run: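 Cells are thawed, plated and cultured 48 h, then treated for 48 h with test chemicals (eight half-log concentrations from 100 uM, 0.5% DMSO vehicle). RNA is isolated and MYC expression quantified by qRT-PCR against three housekeeping genes.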
# [8] = read-out: matrix metalloproteinase-3 (MMP3), MMP3 (gene 4314); test: LTEA_HepaRG_MMP3: Life Technologies and Expression Analysis (LTEA) Assay for matrix metalloproteinase-3 (MMP3) using HepaRG (AID 2283519)
# How it was run: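 HepaRG, human; 48 h dosing, 8 conc. (max 100 uM, half-log), duplicate, 0.5% DMSO. Readout: MMP3 transcript by Fluidigm TaqMan qRT-PCR, ACTB/GAPDH/POLR2A-normalised. Gain or loss fitted vs DMSO.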
# [9] = read-out: Paternally Expressed 10 (PEG10), PEG10 (gene 23089); test: LTEA_HepaRG_PEG10: Life Technologies and Expression Analysis (LTEA) Assay for Paternally Expressed 10 (PEG10) using HepaRG (AID 2283520)
# How it was run: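 Differentiated HepaRG cells exposed 48 h in serum-free induction medium to eight half-log concentrations topping at 100 uM, 0.5% DMSO, in duplicate. PEG10 mRNA quantified by TaqMan qRT-PCR, normalized to ACTB, GAPDH and POLR2A; bidirectional fit versus DMSO.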
Compound,outcome [1],outcome [2],outcome [3],outcome [4],outcome [5],outcome [6],outcome [7],"outcome (MYC, MYC (gene 4609))",outcome [8],outcome [9],AC50 [8],AC50 [9],AC50 [2],AC50 [4],AC50 [5],AC50 [6],AC50 [7],"AC50 (MYC, MYC (gene 4609))",AC50 [1],AC50 [3]
CCCN(CCC)c1c([N+](=O)[O-])cc(C(F)(F)F)cc1[N+](=O)[O-],inactive,inactive,inactive,inactive,inactive,inactive,inactive,inactive,inactive,inactive,,,,,,,,,,
COP(=S)(OC)Oc1ccc(SC)c(C)c1,inactive,inactive,inactive,inactive,inactive,inactive,inactive,inactive,,,50 µM (active),9.92 µM (active),,,,,,,,
C[C@H]1[C@H](c2ccc(Cl)cc2)SC(=O)N1C(=O)NC1CCCCC1,inactive,,inactive,,,,,,inactive,,,12.8 µM (active),50 µM (active),36.5 µM (active),60.7 µM (active),60 µM (active),79.5 µM (active),71.1 µM (active),,
CCc1ccc(C(=O)NN(C(=O)c2cc(C)cc(C)c2)C(C)(C)C)cc1,inactive,inactive,inactive,inactive,inactive,inactive,inactive,inactive,inactive,inactive,,,,,,,,,,
CCN(CC)C(=O)SCc1ccc(Cl)cc1,inactive,inactive,inactive,inactive,inactive,inactive,inactive,inactive,inactive,inactive,,,,,,,,,,
Oc1cc(Cl)ccc1Oc1ccc(Cl)cc1Cl,inactive,inactive,inactive,inactive,inactive,inactive,inactive,inactive,inactive,inactive,51 µM (active),51 µM (active),69 µM (active),78.7 µM (active),86.4 nM (active) and 51 µM (active),82.3 µM (active),89 µM (active),83.5 µM (active),,
COP(=S)(OC)Oc1ccc([N+](=O)[O-])cc1,inactive,inactive,inactive,inactive,inactive,inactive,inactive,inactive,inactive,inactive,,,,,,,,,,
CN1CSC(=S)N(C)C1,inactive,inactive,inactive,inactive,inactive,inactive,inactive,inactive,inactive,inactive,,,,,,,,,,
CNC(=O)Oc1ccccc1OC(C)C,inactive,inactive,inactive,inactive,inactive,inactive,inactive,inactive,inactive,inactive,,,,,,,,,,
N#CN,inactive,inactive,inactive,inactive,inactive,inactive,inactive,inactive,inactive,inactive,,,,,,,,,,
CC(C)(C)C(O)C(Oc1ccc(Cl)cc1)n1cncn1 (centres undefined),inactive,inactive,inactive,inactive,inactive,inactive,inactive,inactive,inactive,inactive,50 µM (active),1.4 µM (active),,,,,,,,
ClC1C(Cl)C(Cl)C(Cl)C(Cl)C1Cl (centres undefined),inactive,inactive,inactive,inactive,inactive,inactive,inactive,inactive,inactive,,,4.25 µM (active) and 27.6 µM (active),,,,,,,,
COc1nn(CSP(=S)(OC)OC)c(=O)s1,inactive,inactive,inactive,inactive,inactive,inactive,inactive,inactive,inactive,inactive,,,,,,,,,,
CCOCN(C(=O)CCl)c1c(C)cccc1CC,inactive,inactive,inactive,,inactive,,inactive,inactive,inactive,inactive,,,,88.4 µM (active),,50 µM (active),,,,
COP(=O)(OC)OC=C(Cl)Cl,inactive,inactive,inactive,inactive,inactive,inactive,inactive,inactive,inactive,inactive,,,,,,,,,,
CCC(C)(NC(=O)c1cc(Cl)c(C)c(Cl)c1)C(=O)CCl (centres undefined),,,inactive,,,,,,inactive,,,59.2 µM (active),32.4 µM (active),50.2 µM (active),90.1 µM (active),75.5 µM (active),50.2 µM (active),50.2 µM (active),50.2 µM (active),
O=[N+]([O-])c1c(Cl)c(Cl)c(Cl)c(Cl)c1Cl,inactive,,inactive,inactive,inactive,inactive,inactive,inactive,,,50 µM (active),69.8 µM (active),38.6 µM (active),,,,,,,
Oc1ccc(Cl)cc1Cc1ccccc1,inactive,inactive,inactive,inactive,inactive,inactive,inactive,inactive,inactive,,,89 µM (active) and 77.3 µM (active) and 78.6 µM (active),50.5 µM (active),80.2 µM (active),82.2 µM (active) and 89.3 µM (active),82.4 µM (active),,,,
CC(C)(C)C(O)/C(=C\c1ccc(Cl)cc1Cl)n1cncn1 (centres undefined),,inactive,,,,inactive,inactive,inactive,inactive,,,62.5 µM (active),,21.5 µM (active),12.4 µM (active),,,,71.6 µM (active),72.7 µM (active)
CNC(=O)/C=C(\C)OP(=O)(OC)OC,inactive,inactive,inactive,inactive,inactive,inactive,inactive,inactive,inactive,inactive,,,,,,,,,,
CC1(c2ccc(Oc3ccccc3)cc2)OC(=O)N(Nc2ccccc2)C1=O (centres undefined),,,,,,,,,,,10.6 µM (active),6.47 µM (active),2.79 µM (active),21.5 µM (active),12.3 µM (active),10.6 µM (active),26.1 µM (active),10.2 µM (active),26.3 µM (active),33.5 µM (active)
O=S(=O)(O)C(F)(F)C(F)(F)C(F)(F)C(F)(F)C(F)(F)C(F)(F)C(F)(F)C(F)(F)F,inactive,inactive,inactive,inactive,inactive,inactive,inactive,,inactive,inactive,,,33.1 µM (active) and 32.8 µM (active) and 62.9 µM (active),76 µM (active) and 50 µM (active) and 48 µM (active),61.1 µM (active),82.5 µM (active) and 84.5 µM (active) and 48 µM (active),87.5 µM (active) and 83.7 µM (active),50 µM (active) [middle of 4 runs],,
